Shown are actives, neighbours in structure and some others; about 3.7% of the full set was active somewhere.
ATXN2 expr inh: inhibitors of ATXN2 expression | Potency, µM (doses to about 57 µM), actives largely listed as inhibitors | 360,000 tested, 0.72% active | HEK-293 ATXN2-luciferase reporter, luminescence, 24 h | AID 1745845; further: nearly all actives have a fitted effect of over 55% in size
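ATXN2-luciferase reporter cells (luciferase flanked by upstream and downstream ATXN2 gene portions) were treated 24 h at 37 °C with compounds at up to 57 uM. SteadyGlo luminescence gave expression; GF-AFC fluorescence gave viability.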
TGFb inhibitor: blocks TGF-b signaling; HepG2 CAGA-GFP TGF-b/SMAD3 reporter, GFP fluorescence, 18 h; TGF-beta stimulated, 500 pg/mL final; Potency, µM (highest dose often 46.1 µM), actives largely listed as inhibitors; 410,000 tested, 1.2% active; further: nearly all actives have a fitted effect of over 65% in size
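Smad-responsive CAGA-GFP expression was quantified in HEPG2 cells exposed to compounds and 500 pg/mL final TGF-beta for 18 h at 37 degrees C; unstimulated wells defined full inhibition.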
ATXN viability: cell viability loss in ATXN counter-screen; 400,000 tested, 0.49% active; Potency, µM (highest dose often 56.7 µM), hits mostly cytotoxic; AID 651635; S2 cells (HEK-293 line with an ATXN2-luciferase reporter) viability, CellTiter-Fluor protease fluorescence, 24 h; further: nearly all actives have a fitted effect of over 40% in size
GLP-1R inv ag: acts as inverse agonist at human GLP-1 receptor; AID 624417; Potency, µM (titrated, usually from 38.3 µM), actives largely listed as inhibitors; P43220; 410,000 tested, 1.6% active; HEK293 GLP-1R CRE-luciferase, luminescence, 24 h; GLP-1R form is constitutively active; further: nearly all actives have a fitted effect of over 55% in size
Target sequence (P43220 whole entry, looked up): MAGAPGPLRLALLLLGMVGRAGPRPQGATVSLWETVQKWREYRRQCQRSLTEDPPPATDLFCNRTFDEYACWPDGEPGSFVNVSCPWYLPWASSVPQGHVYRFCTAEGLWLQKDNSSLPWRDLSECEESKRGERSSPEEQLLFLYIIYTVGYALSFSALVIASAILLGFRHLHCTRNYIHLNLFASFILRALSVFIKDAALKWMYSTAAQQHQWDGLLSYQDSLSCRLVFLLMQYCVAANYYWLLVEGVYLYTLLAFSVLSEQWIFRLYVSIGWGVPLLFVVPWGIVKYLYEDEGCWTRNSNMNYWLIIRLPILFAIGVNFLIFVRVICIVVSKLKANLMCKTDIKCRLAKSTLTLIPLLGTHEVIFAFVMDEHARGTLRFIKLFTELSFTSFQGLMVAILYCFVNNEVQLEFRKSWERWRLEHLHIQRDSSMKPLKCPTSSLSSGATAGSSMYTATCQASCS
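Luminescence readout: a drop in cAMP-driven luciferase signal flags inverse agonism at a constitutively active GLP-1R stably expressed in HEK293. Compound exposure lasted 24 hr at 37 deg C, 5% CO2.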
HepG2 tox: counter-screen for TGF-b inhibitors: cytotoxicity in HepG2 cells. HepG2 CAGA-GFP viability, ATP luminescence, 18 h. Potency, µM (series often up to 46.1 µM), hits mostly cytotoxic. 410,000 tested, 0.76% active. AID 588856
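HepG2 CAGA-GFP cells (1000/well, DMEM with 1% FBS) received compound, then TGF-beta at 500 pg/mL final, and were incubated 18 hours at 37 degrees C. Viability was read by CellTiter-Glo luminescence. Media-only wells were set as complete cell-killing and DMSO as no toxicity.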
GLP-1R agonist: GLP-1 receptor (human) agonism. Potency, µM (highest dose often 45.6 µM), hits mostly activators. P43220. AID 624172. HEK293 GLP-1R CRE-luciferase, luminescence, 4-6 h; cells express a hypersensitive GLP-1R form. 380,000 tested, 0.007% active
Each line names hits and unclear results; the compound was inactive in the other large screens. The call rests on the fitted dose curve; in most records, active means well fitted curve in the direction sought with a large enough effect; inconclusive means small, poorly fitted or top-dose-only effect, or another doubt; inactive means no such curve, though single readings can be large; an effect the other way counts as inactive or inconclusive.

CCOC(=O)c1c(-c2ccccc2)oc2ccc(OCC)cc12	GLP-1R inv ag 10µM
O=C(NC(=S)Nc1ccccc1N1CCOCC1)c1cccc([N+](=O)[O-])c1	GLP-1R inv ag 3.5µM
Cc1cc(O)c2ccccc2c1O	ATXN2 expr inh 8.91µM, ATXN viability inconclusive (no result: TGFb inhibitor, GLP-1R inv ag, HepG2 tox)
COc1ccccc1C(CCNCc1ccccc1)c1ccc(OC(C)C)cc1 (stereo not drawn)	ATXN2 expr inh 28.2µM, TGFb inhibitor inconclusive, ATXN viability inconclusive, GLP-1R inv ag inconclusive, HepG2 tox 12.6µM
CCN(CC)C1CCN(C(=O)c2cc(COc3ccccc3SC)on2)C1 (stereo not drawn)	GLP-1R inv ag 7.1µM
CCOc1cccc(/C=C/c2ccc3cccc(O)c3n2)c1OC	TGFb inhibitor inconclusive, GLP-1R inv ag inconclusive
CCOc1ccccc1NC(=O)CSc1ncc(S(=O)(=O)c2ccc(C)c(C)c2)c(N)n1	TGFb inhibitor 8.91µM
O=C(COC(=O)c1ccc(C(F)(F)F)cc1)NC(=O)C1CCCCC1	none (no result: ATXN2 expr inh, ATXN viability, GLP-1R inv ag, GLP-1R agonist)
C/C(=N\NC(=S)NC1CCCCC1)c1cccs1	GLP-1R inv ag inconclusive
CN1CCN(C(=O)c2ccc(S(=O)(=O)N(C)c3ccccc3)cc2)CC1	none (no result: ATXN2 expr inh)
On1c(-c2ccccc2)nc2ncccc21	none (no result: ATXN2 expr inh)
CN(Cc1ccccc1)C(=O)CSc1c2c(nc3ccc(Cl)cc13)CCCC2	TGFb inhibitor inconclusive, GLP-1R inv ag inconclusive, HepG2 tox 22µM (no result: ATXN2 expr inh, ATXN viability, GLP-1R agonist)
COC(=O)c1ccccc1NC1=C/C(=N\S(=O)(=O)c2ccc(C(=O)O)cc2)c2ccccc2C1=O	ATXN2 expr inh inconclusive, TGFb inhibitor 8.9µM, ATXN viability 18µM, GLP-1R inv ag inconclusive, HepG2 tox 16µM
COC(=O)c1cc2sc(C)cc2n1Cc1nc(-c2cccc(Br)c2)oc1C	none (no result: ATXN2 expr inh, TGFb inhibitor, ATXN viability, GLP-1R agonist)
Cc1ccc(-c2nn3c(C)nnc3s2)cc1NC(=O)c1ccc(-c2ccc(Cl)cc2Cl)o1	ATXN2 expr inh 8.9µM, TGFb inhibitor inconclusive (no result: ATXN viability)
CC12CC3(C)CC(C)(C1)CC(NC(=O)N1CCCC1)(C2)C3	GLP-1R inv ag 10µM
O=C(NCCc1ccccc1)c1cc(-c2ccccc2)nc2n[nH]c(-c3ccccc3)c12	TGFb inhibitor inconclusive, GLP-1R inv ag inconclusive (no result: GLP-1R agonist)
COc1ccc(-n2c(CCNC(=O)c3ccccc3C(F)(F)F)nnc2SC)cc1	none (no result: ATXN2 expr inh, TGFb inhibitor, GLP-1R inv ag, HepG2 tox, GLP-1R agonist)
COc1ccc(C(=O)N(Cc2cc3cccc(C)c3nc2N(C)C)CC2CCCO2)cc1 (stereo not drawn)	none (no result: ATXN2 expr inh, TGFb inhibitor, GLP-1R inv ag, HepG2 tox, GLP-1R agonist)
CC(C)NC(=O)Nc1ccc2c(c1)C(=O)N([C@H](C)CO)C[C@H](C)[C@@H](CN(C)Cc1ccc3c(c1)OCO3)OCCCC[C@@H](C)O2	none
O=C1c2ccccc2NC(c2ccccc2O)N1Cc1ccco1 (stereo not drawn)	none (no result: ATXN2 expr inh, ATXN viability, GLP-1R inv ag, GLP-1R agonist)
CCN1CCN(c2ccc(NC(=O)c3ccc(OC)c(S(=O)(=O)N4CCCC4)c3)cc2)CC1	none
CN(C)CCCNC(=S)NCC(c1ccc(Cl)cc1Cl)c1c[nH]c2ccccc12 (stereo not drawn)	ATXN2 expr inh 25µM, TGFb inhibitor inconclusive, ATXN viability inconclusive, GLP-1R inv ag inconclusive
Cc1nc(N2CCN(c3ccccn3)CC2)c2c(C)c(C(=O)N3CCN(c4ccc(F)cc4)CC3)sc2n1	ATXN2 expr inh inconclusive, TGFb inhibitor inconclusive, ATXN viability inconclusive, GLP-1R inv ag inconclusive
CC(C)CCNC(=O)Nc1ccc2c(c1)N(C)C(=O)c1ccccc1S2	ATXN2 expr inh inconclusive, TGFb inhibitor 22.4µM, ATXN viability 35.5µM, GLP-1R inv ag inconclusive (no result: GLP-1R agonist)
Cc1ccc(N(Cc2ccccc2)C(=O)c2ccc(Cl)c(S(=O)(=O)N3CCOCC3)c2)cc1	TGFb inhibitor inconclusive, GLP-1R inv ag 11µM

Screening data from PubChem BioAssay.
